Screens: PubChem BioAssay, National Center for Advancing Translational Sciences (NCATS)
RXFP1 agonist = activates the human relaxin receptor RXFP1; Q9HBX9; HEK293T-RXFP1 cAMP TR-FRET, 30 min; response scale: percent of porcine relaxin response, buffer zero; Potency, µM (titrated, usually from 57.5 µM), without a hit: top-dose activation, hits mostly activators; hit rate 0.3% among 370,000; active means well fitted activation curve with a large enough effect; inconclusive means small, poorly fitted or top-dose-only effect; further: potency means the concentration at half of the fitted maximal effect; on the % scale 0 is the no-effect control and ±100 the full control effect; nearly all actives have a fitted effect of over 60% in size
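cAMP rise read by TR-FRET after 30 min, 37C compound exposure (up to 58 uM) in RXFP1-transfected HEK293 cells with Ro 20174 present. EC50 from Hill-equation fits, with 29 nM porcine relaxin as 100% and buffer as basal.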
pAkt inh = inhibitors of Akt phosphorylation | Neuro2A IGF-stimulated pAkt S473 HTRF, 20 min; hits give low values | activity change, % for hits at 50 µM | hit rate 0.32% among 360,000; in the data active means activity change below about -80%; inconclusive means mostly about -51% to -80%; further: on the % scale 0 is the no-effect control and ±100 the full control effect
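Single-point screen (50 µM final compound) in Neuro2A cells stimulated 20 min with 6 nM IGF at 37 deg C. After lysis, Ser473-phosphorylated Akt read by HTRF (ex 330 nm, em 615/665 nm) as the 665/615 ratio.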
gsp ag = gsp mutant agonism; gsp mutant cells, cAMP HTRF, 30 min; AID 624287; Potency, µM (highest dose often 76.9 µM), without a hit: top-dose activation (cAMP increase), most hits filed as activators; hit rate 0.13% among 340,000; active means well fitted activation curve with a large enough effect; inconclusive means small, poorly fitted or top-dose-only effect, or another doubt; inactive means no such curve, though single readings can be large or run the other way; cell line not stated here;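 further: phosphodiesterase inhibitor Ro 20-1724 added with compounds to block cAMP breakdown; potency means the concentration at half of the fitted maximal effect; nearly all actives have a fitted effect of over 60% in size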
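Cells in DMEM/10% FBS with G418 were pretreated with compounds in DMSO plus […] (300 uM stock) for 30 min at 37C. cAMP was measured by HTRF (cAMP-d2 plus anti-cAMP antibody-K) after 30 min at room temperature.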
ClpP mod = qHTS Assay for Activators of ClpP | ATP-dependent Clp protease proteolytic subunit (Bacillus subtilis (strain 168)), P80244 | purified B. subtilis ClpP, FRET peptide cleavage, 20 min | hit rate 1.9% among 340,000 | Potency, µM (series often up to 57.5 µM), inactives show top-dose activity change, negative = active; active means well fitted falling curve with a large enough effect; inconclusive means small, poorly fitted or top-dose-only effect; inactive means no such curve, though single readings can be large or run the other way; further: potency means the concentration at half of the fitted maximal effect; the source files actives as falling curves though it sought activators and does not explain the sign; nearly all actives have a fitted effect of over 65% in size
Target sequence (P80244 whole entry, looked up): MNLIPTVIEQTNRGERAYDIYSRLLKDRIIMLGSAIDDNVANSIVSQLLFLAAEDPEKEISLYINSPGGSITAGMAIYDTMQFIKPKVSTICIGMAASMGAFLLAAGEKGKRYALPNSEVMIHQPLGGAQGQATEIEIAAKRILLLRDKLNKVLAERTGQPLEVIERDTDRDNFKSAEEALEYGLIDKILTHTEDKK
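ClpP 10 microg/mL final, pH 8 Tris/KCl buffer with BSA, glycerol, Tween-20; compound pinned in; FRET-FV substrate; RT 20 min; Ex320/Em430; ΔFRET vs ADEP 5.8 microM, DMSO, no enzyme.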
RXFP1 antagonist = blocks the human relaxin receptor RXFP1; HEK293-RXFP1, relaxin-stimulated cAMP HTRF, 30 min; hits give low values; activity change, negative = inhibition, % at 57.5 µM; hit rate 0.59% among 350,000; AID 1259400;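 active means activity change of -60% or lower, but not beyond a set lower limit; inconclusive means change between -60% and -40%, or beyond the set limit; inactive means change above -40%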; further: on the % scale 0 is the no-effect control and ±100 the full control effect
gsp antagonist = gsp mutant antagonism. gsp-mutant cells, cAMP HTRF, 30 min. Potency, µM (highest dose often 76.9 µM), without a hit: top-dose activity change, negative = inhibition, most hits filed as inhibitors. hit rate 0.4% among 340,000; calls by dose curve; cell line not stated here;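 further: intracellular cAMP measured with PDE inhibitor Ro 20-1724 present during compound exposure; potency means the concentration at half of the fitted maximal effect; on the % scale 0 is the no-effect control and ±100 the full control effect; nearly all actives have a fitted effect of over 65% in size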
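HTRF cAMP measurement after 30 min RT detection following 30 min, 37C compound treatment alongside […] (added as 300 uM solution) in G418-selected cells seeded at 2000/well and grown 16–24 h.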
Active calls of the source: *; i = inactive; ? = inconclusive; / = no result given; [ ] = another dose, or the depositor's remark. This is a sample that favours compounds with a hit; in the whole collection about 2.7% have one here.

SMILES	RXFP1 agonist	pAkt inh	gsp ag	ClpP mod	RXFP1 antagonist	gsp antagonist
Cc1nn(-c2cccc(Cl)c2)c2c1C(c1ccncc1)C(C#N)=C(N)O2 (stereo not given)	0%	i	-1%	0%	-7	40µM*
Cc1ccc(C2=NN(CC(=O)NCCCN(CC(C)C)CC(C)C)C(=O)CC2)cc1	0%	/	/	0%	5	/
COc1ccccc1/C=C/C(=O)N1CCOCC1	1%	i	?	-23%	-3	4%
CN(c1ccc(O)cc1)c1nc(O)c(C2=c3ccccc3=NC2=O)s1	/	i	7%	-1%	-13	14µM*
CCN(CC)C(=O)Cn1cc(C(=O)C(=O)NCC2COc3ccccc3O2)c2ccccc21 (stereo not given)	8%	i	4%[15.4 µM]	20µM*	-15	-28%
COc1ccccc1NS(=O)(=O)c1cccc(C(=O)N2CCCCCC2)c1	0%	i	13%[15.4 µM]	/	-20	-5%
CCOC(=O)c1sc(NC(=O)c2ccc(OC)cc2)nc1C	?	i	22%	/	1	2%
COC(=O)c1cccc(NC(=O)CSc2nnc(COc3ccccc3)n2C)c1	-1%	i	-16%	1%	-13	-9%
Cc1cc(C(=O)COC(=O)c2ccc(NC(=O)CC#N)cc2)c(C)n1-c1ccc(OC(F)F)cc1	/	i	1%	/	-62*	-9%
CC(C)(C)Cc1c(-c2cccc(Cl)c2)nc2ccc(Br)cn12	/	i	/	-8%	/	/
CCOC(=O)CSC1=C(C#N)C(c2ccccc2F)C(C(C)=O)=C(C)N1 (stereo not given)	0%	/	-28%	-1%	18	-13%
O=C(O)CCC(=O)Nc1ccccc1C(=O)NCCc1ccccc1	0%	i	1%	14µM*	-6	7%
O=C(NCc1ccc(C(F)(F)F)cc1)c1ccc(-c2ccc(F)c(F)c2)c2ccoc12	/	i	/	28µM*	/	/
CCOC(=O)Cc1cc(C(=O)Nc2ccc(Br)cc2)sc1-c1ccc(C)cc1	13%	/	/	22µM*	-27	/
Oc1cccc(Nc2nc(O)c(/C=C3\C=Nc4ccccc43)s2)c1	1%	i	?	-3%	-1	?
CCOC(=O)c1cnc2ccc(OCC)cc2c1NCc1cccnc1	1%	i	-9%[15.4 µM]	?	-13	?
Cn1cc(C(=O)c2ccc(Cl)cc2Cl)cc1C(=O)N/N=C(\N)COc1ccccc1	0%	-109%*	-7%	-2%	-10	-22%
COc1c(N)c2ccccc2[nH]c1=O	0%	i	1%	32µM*	/	6%
COc1cc(OC)c2c(-c3cccc(-c4cccc(C)c4)c3)cc(=O)oc2c1	/	i	/	22µM*	/	7%
CCn1c2ccccc2c2nnc(SC3CCOC3=O)nc21 (stereo not given)	/	/	/	0%	/	/
N#Cc1c(N2CCCCC2)nc(N)c2c(N)nc3c(c12)CC(c1ccccc1)O3 (stereo not given)	3%	i	?	28µM*	2	13%
Oc1ccc(/C=N/Nc2nc(-c3ccc(Cl)cc3)cc(C(F)(F)F)n2)cc1	1%	i	23%	-6%	-61*	?
O=C(Nc1cccc(-c2nc3ccccc3s2)c1)c1ccc2c(c1)OCO2	4%	i	-14%	?	-9	-4%
COc1cccc(C2c3c(-c4ccccc4O)n[nH]c3C(=O)N2Cc2ccco2)c1 (stereo not given)	5%	i	-13%	-1%	-5	-14%
O=S(=O)(NCc1ccc2c(c1)OCO2)c1cccc(S(=O)(=O)N2CCOCC2)c1	1%	i	1%	1%	5	-4%
CCC(=O)C1=C(c2ccc(OC)c(OC)c2)N(C(=O)CC)n2c(CC)nnc2S1	0%	/	/	3%	-10	/
Cc1ccccc1NC(=O)c1sc2nc3n(c(=O)c2c1C)CCC3	-4%	/	/	1%	-16	/
Cc1cc(C)c(OCCOCCn2c(-c3ccc(Cl)cc3)nc3ccccc3c2=O)c(C)c1	1%	/	/	3%	-9	/
O=C1c2ccccc2NC(c2cccc([N+](=O)[O-])c2)N1CCc1ccccc1 (stereo not given)	-1%	i	6%[15.4 µM]	/	9	?
